High-throughput results: PubChem BioAssay, several laboratories
Rows were chosen to be rich in hits. Some 28% of all compounds tested hit in one or more screens of this group.
CYP2C19 act: activators of human cytochrome P450 2C19 | activation factor at 5 µM | AID 1025 | 96,000 tested, under 10 active | P33261 | recombinant CYP2C19, luciferin-H EGE luminescence; hits give high values; 0 = fully inhibited enzyme, 1 = untreated enzyme;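 active = activation factor of at least 2 at 5 µM in the primary screen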;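 note: 0 = wells with 2.5 mM tranylcypromine and 1 = vehicle-only wells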
D1 mod: D1 dopamine receptor (human) allosteric modulation; hit rate 5.9% among 58,000; B-score at 10 µM; P21728; AID 641; HEK293 D1, CRE-luciferase, dopamine EC30 potentiation; actives deviate in either direction;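 active = luminescence count or its row- and column-corrected plate score outside the 99.7% band of the plate's sample wells, on either side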
Target sequence (P21728 whole entry, looked up): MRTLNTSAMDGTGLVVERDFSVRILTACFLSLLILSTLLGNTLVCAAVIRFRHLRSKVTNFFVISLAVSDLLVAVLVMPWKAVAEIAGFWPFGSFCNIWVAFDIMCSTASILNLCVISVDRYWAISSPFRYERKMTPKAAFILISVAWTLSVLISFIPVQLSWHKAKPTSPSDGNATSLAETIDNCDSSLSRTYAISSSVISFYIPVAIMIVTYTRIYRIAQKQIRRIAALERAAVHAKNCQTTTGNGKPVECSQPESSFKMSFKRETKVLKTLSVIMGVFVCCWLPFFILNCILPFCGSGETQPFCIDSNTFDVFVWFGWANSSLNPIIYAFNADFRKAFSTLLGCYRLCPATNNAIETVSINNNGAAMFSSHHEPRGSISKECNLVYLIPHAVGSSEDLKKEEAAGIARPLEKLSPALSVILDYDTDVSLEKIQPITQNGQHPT
CYP2C9 activ: activators of human CYP2C9 | recombinant CYP2C9, luciferin-H conversion, luminescence; hits give high values; factor 1 = untreated enzyme, 0 = blocked | hit rate 1.4% among 96,000 | AID 1024 | activation factor at 5 µM | P11712;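 active = activation factor of 2 or more for CYP2C9 at a 5 µM dose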;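 note: 0 = sulfaphenazole-blocked wells and 1 = vehicle-only wells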
hDAT+cocaine: modulates human dopamine transporter uptake under cocaine | hit rate 1.3% among 110,000 | B-score at 10 µM | LLC-PK1 hDAT cells, [14C]-dopamine uptake with cocaine IC80; actives deviate in either direction | Q01959;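 active = Z score or B-score, a plate-position-corrected score, falls beyond the plate's 99.7% confidence bounds, in either direction; inactive = both scores lie inside the 99.7% bounds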;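 note: scored against the spread of the other compound wells on the same plate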
CYP2C19 inhib: blocks human cytochrome P450 2C19; P33261; hit rate 21% among 96,000; inhibition, % at 5 µM; CYP2C19 Supersomes, luciferin-H EGE luminescence, 30 min;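 active = CYP2C19 inhibition above a set limit at 5 µM in the primary screen, cut at about 50% in these data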;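 note: plate controls were negative control wells for no effect and 2.5 mM tranylcypromine positive control for full effect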
CYP2C9 inh: inhibitors of human CYP2C9; CYP2C9 Supersomes, luciferin-H conversion, luminescence; inhibition, % at 5 µM; hit rate 20% among 96,000; AID 777;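 active = blocking of liver enzyme CYP2C9 beyond about 50% at 5 µM, limit read from the data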
The depositor's hits bear a star.

How did C=CCSc1nnc(NC(=O)c2ccc(Cl)nc2)s1 do in these assays?
CYP2C19 act: 0.7; CYP2C9 activ: 0.6; hDAT+cocaine: -1.8; CYP2C19 inhib: 26; CYP2C9 inh: 42

Results for Cn1c(=O)c2c(SCc3cccc(C(F)(F)F)c3)nc(-c3ccco3)nc2n(C)c1=O ?
CYP2C19 act: 1; D1 mod: -0.24; CYP2C9 activ: 0.8; hDAT+cocaine: -0.01; CYP2C19 inhib: 0; CYP2C9 inh: 21

What do the screens show for `Cc1cc(C(=O)CSc2nnnn2-c2ccc(Cl)cc2)c(C)n1CC1CCCO1` (stereo not given)?
CYP2C19 act: 0.4; D1 mod: -0.054; CYP2C9 activ: 0.9; hDAT+cocaine: -0.34; CYP2C19 inhib: 64*; CYP2C9 inh: 12

What do the screens show for `CCn1nccc1C(=O)Nc1ccc(Cl)cn1`?
CYP2C19 act: 0.4; CYP2C9 activ: 0.8; hDAT+cocaine: -0.64; CYP2C19 inhib: 59*; CYP2C9 inh: 22

What do the screens show for `S=C1N(c2ccccc2)C(c2ccc(Cl)cc2)N2CCCN12` (stereo not given)?
CYP2C19 act: 0.4; CYP2C9 activ: 0.6; hDAT+cocaine: -0.84; CYP2C19 inhib: 63*; CYP2C9 inh: 44

Results for CC(=O)Nc1sc2c(c1C(N)=O)CCC2 ?
hDAT+cocaine: -0.93

What do the screens show for `Cc1ccc(N2C(=O)c3ccccc3C2O)nc1` (stereo not given)?
CYP2C19 act: 0.2; D1 mod: -6.7*; CYP2C9 activ: 0.6; CYP2C19 inhib: 79*; CYP2C9 inh: 40

What do the screens show for `COc1ccc(N(CC(=O)Nc2ccc3c(c2)OCO3)S(=O)(=O)c2c(C)nn(C)c2C)cc1`?
CYP2C19 act: 0.7; D1 mod: -0.8; CYP2C9 activ: 0.2; hDAT+cocaine: -0.66; CYP2C19 inhib: 32; CYP2C9 inh: 79*

How did CC(C)(C)c1ccc(C(=O)Nc2cnccn2)cc1 do in these assays?
CYP2C19 act: 0.9; D1 mod: -3.4*; CYP2C9 activ: 0.8; hDAT+cocaine: -0.51; CYP2C19 inhib: 12; CYP2C9 inh: 24

Results for COc1ccc(-c2noc(CCC(=O)N3CCN(c4cc(C)ccc4C)CC3)n2)cc1 ?
CYP2C19 act: 0.4; D1 mod: -0.66; CYP2C9 activ: 0.2; hDAT+cocaine: 0.33; CYP2C19 inhib: 65*; CYP2C9 inh: 78*

What do the screens show for `Cc1nc(N2CCOCC2)c(C#N)c(C)c1Br`?
CYP2C19 act: 0.4; CYP2C9 activ: 0.8; hDAT+cocaine: -0.38; CYP2C19 inhib: 56*; CYP2C9 inh: 20

Results for C=CCN1C(=NC(=O)CC)SC2CS(=O)(=O)CC21 (stereo not given) ?
CYP2C19 act: 1; CYP2C9 activ: 1; hDAT+cocaine: -1.2; CYP2C19 inhib: -4; CYP2C9 inh: 4

How did CC1CCN(S(=O)(=O)c2ccc3c(c2)c(=O)c(C(=O)N2CCCCC2)cn3C)CC1 do in these assays?
CYP2C19 act: 1; D1 mod: -0.39; CYP2C9 activ: 1; hDAT+cocaine: 0.026; CYP2C19 inhib: 0; CYP2C9 inh: 1

How did CCCCCC(C(=O)O)C(C)CC(=O)NC1CCCCC1 (stereo not given) do in these assays?
CYP2C19 act: 1; D1 mod: -0.36; CYP2C9 activ: 0.9; hDAT+cocaine: -0.46; CYP2C19 inhib: 2; CYP2C9 inh: 13

Results for Cc1sc2nc(SCC(=O)OC(C)C)n(C)c(=O)c2c1C ?
CYP2C19 act: 0.8; D1 mod: 0.75; CYP2C9 activ: 0.6; hDAT+cocaine: 0.032; CYP2C19 inhib: 18; CYP2C9 inh: 38

Results for COc1ccccc1CN1[C@@H](CC(=O)O)c2cc(F)ccc2S1(=O)=O ?
hDAT+cocaine: -0.81

Results for O=c1[nH]cnc2scc(-c3ccccc3)c12 ?
CYP2C19 act: 0.9; CYP2C9 activ: 0.9; hDAT+cocaine: -0.36; CYP2C19 inhib: 8; CYP2C9 inh: 7

How did COc1ccc(CC(=O)N2CCc3ccccc32)cc1 do in these assays?
hDAT+cocaine: 1

What do the screens show for `NC(=O)c1ccc(C(F)(F)F)n(Cc2cccc(Cl)c2)c1=O`?
CYP2C19 act: 0.4; CYP2C9 activ: 0.7; hDAT+cocaine: 0.12; CYP2C19 inhib: 56*; CYP2C9 inh: 25

Results for O=C(CC1CCCC1)OCn1nnc2ccccc2c1=O ?
CYP2C19 act: 0.8; D1 mod: -0.74; CYP2C9 activ: 0.8; hDAT+cocaine: -0.17; CYP2C19 inhib: 23; CYP2C9 inh: 17

How did CCOC(=O)N1CCN(C(=O)CSCc2nc(-c3ccccc3F)oc2C)CC1 do in these assays?
CYP2C19 act: 0.6; D1 mod: -0.093; CYP2C9 activ: 0.7; hDAT+cocaine: 0.75; CYP2C19 inhib: 38; CYP2C9 inh: 32

Results for CN(C)c1ccc(P(=O)(OC2CCCCC2)C(O)c2cccnc2)cc1 (stereo not given) ?
CYP2C19 act: 0.6; D1 mod: -0.2; CYP2C9 activ: 0.9; hDAT+cocaine: 1.1; CYP2C19 inhib: 40; CYP2C9 inh: 10

Results for CCOC(=O)c1nnn(-c2nonc2-n2cccc2)c1CCl ?
CYP2C19 act: 0.8; CYP2C9 activ: 0.3; hDAT+cocaine: -2.5; CYP2C19 inhib: 23; CYP2C9 inh: 68*

Results for O=C(COC(=O)c1ccccn1)NC12CC3CC(CC(C3)C1)C2 ?
CYP2C19 act: 0.2; CYP2C9 activ: 0.8; hDAT+cocaine: 0.2; CYP2C19 inhib: 80*; CYP2C9 inh: 22

How did CC(NC(=O)Cn1ccsc1=N)C12CC3CC(CC(C3)C1)C2 (stereo not given) do in these assays?
CYP2C19 act: 0.8; D1 mod: 0.2; CYP2C9 activ: 1.1; hDAT+cocaine: -6.3*; CYP2C19 inhib: 22; CYP2C9 inh: -6

How did COc1ccc(CCNC(=O)c2sc3cc(C)ccc3c2Cl)cc1 do in these assays?
CYP2C19 act: 0.5; CYP2C9 activ: 0.4; hDAT+cocaine: 1.3; CYP2C19 inhib: 50*; CYP2C9 inh: 56*

Results for Cc1ccc(CNC(=O)C(C)OC(=O)c2ccco2)cc1 (stereo not given) ?
CYP2C19 act: 0.3; D1 mod: -0.52; CYP2C9 activ: 0.4; hDAT+cocaine: -0.27; CYP2C19 inhib: 72*; CYP2C9 inh: 55*

How did O=S(=O)(Nc1ccc2c(c1)OCCO2)c1cccc2nsnc12 do in these assays?
CYP2C19 act: 0.4; D1 mod: -1.5; CYP2C9 activ: 0.7; hDAT+cocaine: 1.3; CYP2C19 inhib: 60*; CYP2C9 inh: 35

What do the screens show for `CC(C)(C)[C@H]1C=C(C(=O)Nc2ccccc2)O[C@@H](OCCCCO)C1`?
hDAT+cocaine: 0.45

Results for CC(C)NC(=O)Cn1c(SCC(=O)N2c3ccccc3CC2C)nc2ccccc21 (stereo not given) ?
CYP2C19 act: 0.4; D1 mod: -0.74; CYP2C9 activ: 0.1; hDAT+cocaine: 0.39; CYP2C19 inhib: 61*; CYP2C9 inh: 91*

Results for COc1cc(/C=C(\C#N)c2nc3ccccc3[nH]2)c([N+](=O)[O-])cc1OCc1ccccc1 ?
CYP2C19 act: 0.6; CYP2C9 activ: 0.2; hDAT+cocaine: 0.6; CYP2C19 inhib: 43; CYP2C9 inh: 76*
